Test results: the supplement of paper PMC4166925
± gives the standard deviation of the averaged measurements. The full ranking holds about 33,000 sequences; the median of “E-score (dimensionless, -0.5 to 0.5)” is about -0.046, and the highest 2% start at about 0.36. What follows is part of a selection rich in the highest values, with near analogues and random picks from the rest.

test system: T1, SpTbr T-box DNA-binding domain (GST fusion); experiment: PBM E-score of 8-mer (E-score (dimensionless, -0.5 to 0.5)); Tbr is Tbrain of the sea star Patiria miniata (Pm) or the sea urchin Strongylocentrotus purpuratus (Sp); higher = stronger binding preference; settings: the construct has about 5 more residues each side
T1 sequence: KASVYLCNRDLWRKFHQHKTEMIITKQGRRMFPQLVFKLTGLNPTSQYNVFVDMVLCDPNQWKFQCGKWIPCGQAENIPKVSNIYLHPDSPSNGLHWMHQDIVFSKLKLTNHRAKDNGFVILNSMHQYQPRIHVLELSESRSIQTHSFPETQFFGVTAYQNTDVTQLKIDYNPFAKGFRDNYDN
Protocol: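 Universal protein-binding microarray (Agilent AMADID 016060, 60-bp probes with a 35-bp variable region) incubated with 200 nM GST-fused Strongylocentrotus purpuratus Tbr T-box DNA-binding domain (residues 362-554) in PBS pH 7.5. Scored for every ungapped 8-mer (given with its reverse complement) as E-score (range -0.5 to 0.5; >0.45 counts as bound) and Z-score of median probe intensity. Two replicate arrays (datasets 1 and 2).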
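Also: protein at 200 nM in PBS on universal double-stranded arrays.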

| Sequence | PBM E-score of 8-mer |
| --- | --- |
| AACACCCT | 0.4 ± 0.0049 |
| CTGTCAAA | 0.249 ± 0.057 |
| ATGTTAAC | 0.182 ± 0.097 |
| AGGGAGCC | -0.14 ± 0.027 |
| GGTGTGAC | 0.4822 ± 0.0041 |
| GCTTGTCA | 0.12044 ± 2.8e-05 |
| CACACCTA | 0.4806 ± 0.0011 |
| AATAACAC | 0.294 ± 0.062 |
| ACAGTGTC | 0.213 ± 0.0024 |
| CTCGCGAC | 0.311 ± 0.025 |
| ACACTCTA | 0.325 ± 0.017 |
| ACGGCGTG | 0.232 ± 0.0069 |
| CCGTCAAC | 0.24 ± 0.021 |
| CCGCAAGG | -0.0599 ± 0.044 |
| GAGTGCAA | 0.0398 ± 0.012 |
| GGAGCCCC | -0.206 ± 0.022 |
| ATTCGCAC | 0.4705 ± 0.0024 |
| GATCGCGC | 0.352 ± 0.025 |
| ACTTGACT | 0.0832 ± 0.1 |
| CGAAATCG | 0.2456 ± 0.0015 |
| GTTTCGCA | 0.36 ± 0.02 |
| GAAGGTAC | -0.239 ± 0.019 |
| AGGCGTGA | 0.4754 ± 0.0047 |
| CGGAAAAA | 0.019 ± 0.025 |
| AATGTTAT | 0.0346 ± 0.014 |

| Sequence | PBM E-score of 8-mer |
| --- | --- |
| ACACATTG | 0.368 ± 0.01 |
| TATTGCCA | 0.0232 ± 0.0082 |
| CTCAACAC | 0.269 ± 0.022 |
| CTAAGGAA | -0.158 ± 0.034 |
| GAGATGGC | -0.0157 ± 0.0073 |
| CACTTCAA | 0.213 ± 0.013 |
| CGTGTTAC | 0.308 ± 0.0063 |
| GTGTGTTA | 0.318 ± 0.021 |
| ACTGCTGC | -0.0667 ± 0.011 |
| ACACTTCG | 0.409 ± 0.0085 |
| TATATCAA | -0.174 ± 0.03 |
| CAGTGCAG | -0.179 ± 0.024 |
| AGGCGACC | 0.012 ± 0.083 |
| CAGGGGTC | -0.231 ± 0.086 |
| CCTGGGAG | 0.0895 ± 0.0077 |
| ACTTTTGA | -0.0941 ± 0.084 |
| AAACCTAG | 0.0536 ± 0.035 |
| GATATGCA | 0.00558 ± 0.032 |
| TCCGTGAA | 0.16 ± 0.012 |
| AAAGAGGG | -0.0825 ± 0.036 |
| GGGTGGCA | 0.288 ± 0.014 |
| CCTGACCC | -0.133 ± 0.084 |
| CAACCTAG | -0.0248 ± 0.069 |
| ACGCACCA | 0.0513 ± 0.0069 |
| ATGTGCCA | 0.374 ± 0.01 |

| Sequence | PBM E-score of 8-mer |
| --- | --- |
| ATCTGGCG | 0.0377 ± 0.0091 |
| TGTGGTAA | 0.133 ± 0.02 |
| CGGTGAGA | 0.257 ± 0.012 |
| CGCGTGAG | 0.313 ± 0.0063 |
| GGAGCTAA | -0.165 ± 0.013 |
| CCACCACC | 0.101 ± 0.038 |
| AGGTGACG | 0.453 ± 0.0078 |
| ATTATAGG | -0.255 ± 0.027 |
| CTGCCAAG | 0.105 ± 0.03 |
| CAAATGAG | -0.158 ± 0.037 |
| AGTTGTCA | 0.393 ± 0.016 |
| CTTCTCAC | 0.401 ± 0.011 |
| CCGATAAA | -0.0119 ± 0.097 |
| ATTCACGA | 0.288 ± 0.047 |
| CCAGCCGG | -0.00031 ± 0.015 |
| CCCGCGAA | 0.371 ± 0.019 |
| AAGTGAAA | 0.209 ± 0.069 |
| AATCTCAG | -0.0558 ± 0.035 |
| AAGTGCTG | 0.246 ± 0.04 |
| GAGGTGCC | 0.379 ± 0.019 |
| ACGCCAAC | 0.144 ± 0.021 |
| CGCGCGAG | 0.304 ± 0.036 |
| CACCACAC | 0.3556 ± 0.0015 |
| ATAGATGA | -0.0521 ± 0.016 |
| CTTGACGC | 0.324 ± 0.011 |

| Sequence | PBM E-score of 8-mer |
| --- | --- |
| CCGTGTGC | 0.0129 ± 0.03 |
| TCAACAAA | -0.0651 ± 0.048 |
| CAGACAAA | -0.0589 ± 0.033 |
| AGCACCTA | 0.409 ± 0.0069 |
| GAGATTGC | 0.116 ± 0.014 |
| CGCACCAG | 0.242 ± 0.0071 |
| GCAAAAAA | -0.111 ± 0.022 |
| CAGTGCGA | 0.386 ± 0.0039 |
| AAACAGAT | -0.136 ± 0.01 |
| ATCACCCG | 0.12 ± 0.057 |
| CATCCTGG | -0.0597 ± 0.01 |
| GCACACAC | 0.294 ± 0.035 |
| ACAGAGGG | -0.118 ± 0.029 |
| AGCACTCA | 0.079 ± 0.03 |
| CCAACTCC | -0.0214 ± 0.0039 |
| AGCGAACG | 0.0538 ± 0.025 |
| AGGTGCCC | 0.00863 ± 0.0099 |
| ACAGTGTG | 0.338 ± 0.011 |
| CCGCCTCG | -0.0478 ± 0.058 |
| CGTTAACA | 0.4129 ± 0.0026 |
| GTCATAAA | -0.00255 ± 0.054 |
| TTGCCAAA | 0.0607 ± 0.12 |
| ACTGTTAT | 0.152 ± 0.032 |
| CCCCTTCG | -0.137 ± 0.046 |
| AGGTGTAG | 0.3922 ± 0.0034 |

| Sequence | PBM E-score of 8-mer |
| --- | --- |
| GGCTCTCA | 0.0783 ± 0.047 |
| TCACACCA | 0.4853 ± 0.0026 |
| AGCCTATC | -0.168 ± 0.1 |
| TCAACCCA | -0.174 ± 0.026 |
| CGATCACA | 0.396 ± 0.0068 |
| CGTGTGTA | 0.096 ± 0.044 |
| CTGTCAAC | 0.35 ± 0.023 |
| ACTGATGG | -0.00902 ± 0.051 |
| GCACGCGA | 0.186 ± 0.025 |
| CGACACCG | 0.257 ± 0.037 |
| ACCACCTA | 0.109 ± 0.065 |
| CCGTGCCC | -0.244 ± 0.013 |
| ATCTGCCG | -0.21 ± 0.071 |
| CGAGGGTA | -0.211 ± 0.033 |
| CCCCAGCC | -0.0674 ± 0.013 |
| CTGTGATA | 0.23 ± 0.055 |
| GTGAGAAA | 0.441 ± 0.016 |
| CCCAAATC | -0.108 ± 0.11 |
| GATCACGC | 0.359 ± 0.037 |
| CGGTTATA | -0.00559 ± 0.033 |
| AACAACAC | 0.373 ± 0.013 |
| AGAGTTCG | -0.121 ± 0.068 |
| GCGTGTGA | 0.399 ± 0.0074 |
| TATTTGAA | -0.214 ± 0.013 |
| GCCACACC | 0.421 ± 0.036 |

| Sequence | PBM E-score of 8-mer |
| --- | --- |
| GATAGCCC | -0.217 ± 0.0042 |
| TGTGCAAA | 0.225 ± 0.033 |
| AATGACAC | 0.3799 ± 0.0026 |
| ACTCGACA | 0.24 ± 0.029 |
| GAACTAAC | 0.135 ± 0.023 |
| AGGTGCCA | 0.46212 ± 0.00034 |
| CCGCGACG | 0.0384 ± 0.061 |
| ATATGTCG | 0.139 ± 0.047 |
| CTTGTGAA | 0.353 ± 0.034 |
| AATGGCTA | -0.134 ± 0.02 |
| TAAGCGAA | -0.0797 ± 0.053 |
| AAGTGACT | 0.0603 ± 0.012 |
| AACTGTTG | 0.241 ± 0.017 |
| AGGCGAGA | 0.373 ± 0.012 |
| ATCTAGAA | -0.151 ± 0.049 |
| AACACCGA | 0.228 ± 0.03 |
| CCGACAAC | 0.159 ± 0.048 |
| CAAGTGCC | 0.266 ± 0.0062 |
| CCACCTCC | 0.324 ± 0.0077 |
| CGACCCGA | -0.0816 ± 0.051 |
| CCCAACAC | 0.343 ± 0.013 |
| AGAGAGCT | -0.0758 ± 0.017 |
| AACAATTA | 0.0621 ± 0.089 |
| AACACATG | 0.336 ± 0.046 |
| CTCGCGAA | 0.389 ± 0.012 |

| Sequence | PBM E-score of 8-mer |
| --- | --- |
| ACTGACAA | 0.165 ± 0.0096 |
| AAGGGGCA | -0.297 ± 0.042 |
| GACCTCGA | -0.0589 ± 0.014 |
| AGGTGGTA | 0.405 ± 0.011 |
| AGTAGCGC | 0.224 ± 0.014 |
| AACCTACC | -0.182 ± 0.056 |
| GACTCGAC | -0.0494 ± 0.0017 |
| AGGGACTA | -0.1367 ± 0.00023 |
| CCTGGGCG | 0.118 ± 0.03 |
| AGCGCGAT | 0.276 ± 0.009 |
| TGTGACAA | 0.412 ± 0.0055 |
| CTGTGTTA | 0.195 ± 0.079 |
| ATCACCGC | -0.0213 ± 0.03 |
| ACTTGTAC | -0.109 ± 0.04 |
| AAGCGTGG | 0.179 ± 0.047 |
| GTGTTATA | 0.4 ± 0.034 |
| CCTGACAC | 0.427 ± 0.01 |
| ACGACACT | 0.257 ± 0.0054 |
| GGTTAACA | 0.287 ± 0.012 |
| CCCTGTCG | -0.00439 ± 0.04 |
| ATGCGATA | 0.0476 ± 0.028 |
| CGTTGGGA | -0.121 ± 0.024 |
